From PubChem
GPR151 activ – activators of human GPR151, primary screen, cell-based, PathHunter beta-arrestin, luminescence | G-protein coupled receptor 151 (Homo sapiens), Q8TDV0 | PathHunter beta-arrestin GPR151 cells | activation, % at 11.2 µM | actives 1% (n = 650,000) | AID 1508602, 2020; in the data active = activation above about 4.9%;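 also: 0% = median of compound wells and 100% = cells with positive control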
TEAD-YAP inh – TEAD-YAP interaction inhibition, primary screen, TEAD-YAP interaction inhibitor project, luminescence, HEK-TIYL cells | TEAD-Gal4/YAP UAS-luciferase luminescence | inhibition, % at 9.12 µM | actives 1.4% (n = 640,000); in the data active = inhibition above about 32%;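 also: 0% = median of test compound wells and 100% = reference inhibitor wells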
FBW7 act – FBW7 E3 ligase activators, primary screen, biochemical, AlphaScreen, human; actives 0.13% (n = 650,000); AlphaScreen FBW7–phospho-cyclin E peptide binding, activator screen; F-box/WD repeat-containing protein 7 (Homo sapiens), Q969H0; normalized activity (activation), % at 26.1 µM; in the data active = normalized activity above about 1.9%;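 also: purified mutant Fbw7 with reduced substrate affinity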
MITF primary – MITF inhibitors, primary screen, biochemical, AlphaScreen, human; AlphaScreen MITF homodimerization, bead proximity signal; inhibition, % at 2.6 µM; actives 0.91% (n = 650,000); AID 1259374, 2018; in the data active = inhibition above about 50%;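 also: 0% = vehicle wells with protein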
Target sequence (O75030 whole entry, looked up): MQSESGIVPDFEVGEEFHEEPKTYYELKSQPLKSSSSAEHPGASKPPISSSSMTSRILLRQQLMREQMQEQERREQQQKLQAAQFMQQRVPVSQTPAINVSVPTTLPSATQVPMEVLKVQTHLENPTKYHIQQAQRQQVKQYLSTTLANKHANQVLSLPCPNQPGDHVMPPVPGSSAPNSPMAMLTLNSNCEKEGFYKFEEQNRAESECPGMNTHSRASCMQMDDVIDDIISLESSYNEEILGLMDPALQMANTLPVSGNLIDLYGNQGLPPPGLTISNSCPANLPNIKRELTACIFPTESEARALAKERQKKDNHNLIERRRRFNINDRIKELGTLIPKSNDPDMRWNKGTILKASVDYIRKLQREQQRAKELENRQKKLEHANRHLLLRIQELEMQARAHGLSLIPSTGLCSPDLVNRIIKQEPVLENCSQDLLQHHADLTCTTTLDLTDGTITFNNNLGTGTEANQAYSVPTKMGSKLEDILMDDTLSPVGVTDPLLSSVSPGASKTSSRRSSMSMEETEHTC
MITF inh conf – MITF inhibitors, retest of hits, confirmation, biochemical, AlphaScreen, triplicate. shares compounds with MITF primary. AlphaScreen MITF homodimerization, biotin/His-MITF beads. inhibition, % at 2.6 µM. actives 16% (n = 4,700). AID 1259372, 2018;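 active = inhibition above a cutoff derived from the DMSO control wells, cut at about 28% in these data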;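 also: 0% = MITF dimer wells with DMSO only; inhibitors lower the bead chemiluminescence by keeping MITF from dimerizing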
AlphaScreen DR – AlphaScreen optical interference compounds, dose response, counter-screen, biochemical, HTS. shares compounds with MITF primary. AlphaScreen optical interference counterscreen, cell-free. IC50, µM. actives 6% (n = 480). AID 1259373, 2018; call rule not given here
AS interf ctr – AlphaScreen optical interference compounds, counter-screen for MITF inhibitor project, biochemical, triplicate; actives 7.6% (n = 4,700); LysRS AlphaScreen counterscreen, signal interference; AID 1259376, 2018; inhibition, % at 2.6 µM; shares compounds with MITF primary;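 active = inhibition above a cutoff derived from the DMSO control wells, cut at about 30% in these data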
Starred values were filed as active, the others as inactive; . = no result shown. An excerpt weighted towards active compounds, which were near 3.4% of everything screened.

SMILES	GPR151 activ	TEAD-YAP inh	FBW7 act	MITF primary	MITF inh conf	AS interf ctr	others
COc1ccc(-c2cnn3ccc(NCc4cccnc4)nc23)cc1OC	1	17	0	55*	3	5
Cc1ccc(C2/C(=C(\O)c3ccccc3)C(=O)C(=O)N2c2cccc(C(F)(F)F)c2)cc1 (stereo not given)	-2	-1	0	-9	.	.
Cc1ccc(NC(=O)c2sccc2-n2cccc2)cc1	1	8	0	59*	5	17
Cc1onc(-c2ccccc2)c1C(=O)N1CCN(c2ccc([N+](=O)[O-])cc2Cl)CC1	-1	3	0	2	.	.
Cc1ccnc(NC(=O)CSC2=NC(=O)C(c3ccccc3)C(=O)N2)c1 (stereo not given)	1	3	0	93*	2	9
Cc1oc(C)c(C(=O)O)c1COc1ccccc1C(=O)O	-1	2	0	51*	14	-3
CC(C)c1ccc(N2C(=O)NC(=O)/C(=C/c3ccc(O)cc3)C2=O)cc1	-2	8	0	12	.	.
Cc1ccsc1/C=N/Nc1nc(=O)[nH]nc1C	-6	25	0	60*	34*	100*
O=C(c1cccnc1)N1CCN(Cc2cccc(F)c2)CC1	-1	10	0	75*	15	12
COc1cc(C(=O)NNC(=O)c2cccc(Cl)c2)cc(OC)c1OC	4	5	0	0	.	.
CC1(NCC(O)COc2ccccc2)CCS(=O)(=O)C1 (stereo not given)	0	8	0	65*	2	-2
CCN(CC)CC(=O)Nc1ccc2c(c1)OCO2	0	-2	0	3	.	.
OCc1ccc(-c2cnn3c(NCCc4cccnc4)ccnc23)cc1	0	-5	1	12	.	.
O=C(Cc1cn2ccsc2n1)N/N=C/c1ccc([N+](=O)[O-])o1	-1	19	-1	70*	92*	40*
Cc1ccc(S(=O)(=O)N2CCN(Cc3ccccc3Cl)CC2)cc1	3	-14	0	57*	-4	-7
Cc1ccc(NC(=O)CN(c2ccc(Br)c(C)c2)S(C)(=O)=O)cc1	2	-3	0	9	.	.
CN1CCC(N(C)CC(=O)Nc2ccc3c(c2)OC(F)(F)O3)CC1	1	9	0	57*	-7	0
O=C1OC(c2ccc(Cl)c(Cl)c2)=N/C1=C\c1ccccc1	1	5	0	-4	.	.
O=CN/N=C/c1sc(N2CCOCC2)nc1-c1ccccc1	-1	-5	0	-4	.	.
Cc1ccc(N2C(=O)C3ON(c4ccccc4)C(c4ccc([N+](=O)[O-])cc4)C3C2=O)cc1 (stereo not given)	1	-1	0	61*	5	-4
COC(=O)C1C(C)(C(=O)OC)N=NC1(c1ccccc1)c1ccccc1 (stereo not given)	0	-9	1	-10	.	.
O=C(c1ccco1)N1CCN(Cc2cccnc2)CC1	-1	7	0	66*	3	-1
O=[N+]([O-])c1ccccc1CN1CCN(Cc2ccccn2)CC1	0	5	0	69*	2	1
O=C1CCCN1CCn1cnc2c(NCCO)nc(N3CCN(c4ccccn4)CC3)nc21	2	-1	0	17	.	.
Cc1ccc(NC(=O)Nc2nnc(COc3ccc(Br)cc3)s2)cc1	-1	-1	0	9	.	.
SMILES	GPR151 activ	TEAD-YAP inh	FBW7 act	MITF primary	MITF inh conf	AS interf ctr	others
CC(Sc1ccccc1)C(=O)Nc1ccc(S(=O)(=O)N2CCCCCC2)cc1 (stereo not given)	-2	5	0	15	.	.
O=C(Nc1ccc(Oc2cccnc2)cc1)C1CCN(Cc2ccc(F)cc2)CC1	0	6	0	-5	.	.
COc1ccc(C2C(C(=O)OC(C)C)=C(C)NC3=C2C(=O)CC(c2ccccc2)C3)cc1OC (stereo not given)	-1	1	2	6	.	.
COc1cc(C(=O)OCC(=O)c2ccc([N+](=O)[O-])cc2)cc(OC)c1OC	-1	-5	0	27	.	.
CCn1c2ccccc2c2cc(CN3CCN(Cc4ccccc4Br)CC3)ccc21	0	0	0	76*	16	16
CCN(CC)c1ccc(C(c2c(C)[nH][nH]c2=O)c2c(C)[nH][nH]c2=O)cc1	0	10	-1	77*	71*	-2
CC1(C2CC2)NC(=O)N(CC(=O)Nc2ccccc2F)C1=O (stereo not given)	1	-4	0	67*	10	7
CN1CCN(c2ccc(-c3ncc(C(=O)NCCN4CCOCC4)s3)cc2)CC1	1	-1	0	0	.	.
Cc1nc(-n2cccc2)sc1C(=O)N1CCN(Cc2csc(-c3ccccc3)n2)CC1	-2	30	0	11	.	.
O=[N+]([O-])c1c(Cl)cc(O)c2c1C1C=CCC1C(c1ccc(Cl)cc1)N2 (stereo not given)	1	14	0	32	.	.
CCCCNCCOCCOc1ccc(Br)cc1C	1	0	0	72*	2	8
Cc1[nH]nc(NC(=O)Nc2cccc(Cl)c2)c1-c1ccc(F)cc1	1	-15	0	9	.	.
O=[N+]([O-])c1ccccc1CN1CCN(C2CCN(Cc3ccccc3)CC2)CC1	-2	3	0	88*	2	13
CCN1CCN(CCOc2ccc(I)cc2)CC1	0	0	0	64*	13	16
O=C(Cc1cccc2ccccc12)Nc1nnc(-c2ccc3c(c2)OCCO3)o1	0	1	0	6	.	.
O=c1c(Oc2ccc(Cl)cc2)coc2cc(O)ccc12	2	-4	0	12	.	.
O=C(Cn1nc(-c2ccc3c(c2)OCCO3)ccc1=O)Nc1ccccc1-c1ccccc1	0	5	0	72*	9	10
O=S(=O)(c1ccccc1)N1CCN(CC2CC=CCC2)CC1 (stereo not given)	0	2	0	52*	-1	1
CCOc1ccccc1CN1CCC(N2CCC(C)CC2)CC1	-1	0	0	70*	16	17
COc1cc(CN2CCN(Cc3ccccn3)CC2)cc(OC)c1OC	-1	-5	0	79*	1	15
CCOC(=O)CCCC/C(=N\O)c1[nH]c(=O)[nH]c1C	0	-7	-1	99*	97*	65*
